# Results taken from PubChem BioAssay (NCI).
# Compounds without any hit were thinned out: in the full panel of roughly 83,000, 20% have a hit.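 Percent growth is the endpoint: 0 to 100 indicates growth inhibition (40 means 60% inhibition), 0 means no net growth, and negative values indicate cell death.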 Unmarked numbers belong to inactive results. The source made the active and inactive calls. Rule for the calls: active = growth percent below 10; inactive = the rest.
# Tested on: BT-549 breast
# Experiment: NCI-60 one-dose screen, 48 h (100 = growth as untreated, 0 = no growth, -100 = all killed)
# Conditions: 10 µM unless noted
row,SMILES,growth
1,O=C(Nc1cnc(Nc2ccc(N3CCOCC3)nc2)nc1Oc1ccc(C(F)(F)F)cc1)c1ccncc1,75.8%
2,O=C(N/N=C\c1cccc([N+](=O)[O-])c1)N/N=C/c1cccc([N+](=O)[O-])c1,108%
3,Oc1ccc(/C=C/c2ccc(O)cc2)cc1,18.7%
4,CCNC(=O)Oc1ccc(/C(=C(/CC)Cc2ccccc2)c2ccc(OCCN3CCCC3)cc2)cc1,100%
5,NNCCc1ccc(NC(=O)CCCc2ccc(C(=O)Nc3ccccc3N)cc2)cc1,71%
6,COC(=O)CCC/C=C\C[C@H]1C=CC(=O)/C1=C/C[C@@H](O)C/C=C\CC(F)(F)F,-18.3% (active)
7,CCCCC#Cc1c(I)n(C)c(=O)[nH]c1=O,-57.1% (active)
8,N#CC1CCc2c(c(-c3ccc4nc(N)sc4c3)nc3ccc4[nH]ncc4c23)C1 (stereo not drawn),65.5%
9,O=C(Cc1ccc(/C=C/C(=O)c2ncc[nH]2)cc1)Nc1cc(C(F)(F)F)cc(C(F)(F)F)c1,99.7%
10,O=c1nc(-c2ccccc2)c2cc(-c3ccc(C(F)(F)F)nc3)ccc2[nH]1,99.3%
11,CO[C@H]1CC(=O)n2c3ccccc3c3c4c(c5c6ccccc6n1c5c32)C(=O)NC4=O,68.6%
12,COc1cc(C2C(C(=O)OCc3ccccc3)=C(C)NC(C)=C2C(=O)OCc2ccccc2)cc(OC)c1OC,34%
13,Cc1cc2c(cc1C)N(C(=O)CCl)CC(=O)N2,18.9%
14,Cc1ccc(S(=O)(=O)Oc2ccc3sc4cccc(NCCN(C)C)c4c(=O)c3c2)cc1,-88.6% (active)
15,COc1ccc2c(c1)/C(=N/c1n[nH]c(=S)s1)C(=O)N2,113%
16,O=C(Cc1ccc(NC(=O)c2cccc(Cl)c2)cc1)NCc1ccccc1,61%
17,COc1ccc(-c2n[nH]c(=O)c3nc(NC(=S)Nc4ccc(Oc5ccccc5)cc4)sc23)cc1,108%
18,C=CCn1c(SCC(=O)Nc2ccc(/C(C)=N/O)cc2)nnc1-c1cc(-c2ccc(S(N)(=O)=O)cc2)nc2ccccc12,58.8%
19,C=C1CC[C@@H]2C(C)(C)[C@@H](O)CC[C@@]2(C)[C@@H]1COc1ccc2ccc(=O)oc2c1,72.7%
20,O=C(O)COc1ccc(Cl)c(Cl)c1,120%

row,SMILES,growth
1,O=C1Nc2ccccc2C1(c1c[nH]c2ccccc12)c1c[nH]c2ccccc12,-17.7% (active)
2,COc1cc(Cl)c(C)cc1NC(=O)c1cc2ccccc2cc1O,22.9%
3,C/C(=N\O)[C@@H]1CC[C@]2(CO)CC[C@]3(C)[C@H](CC[C@@H]4[C@@]5(C)CCCNC(C)(C)[C@@H]5CC[C@]43C)[C@@H]12,90.5%
4,Cc1cccc(N2CCC(=O)NC2=S)c1,104%
5,Nn1c(=O)c(=O)[nH]c2c(cnn2-c2ccccc2)c1=O,114%
6,O=C(Cn1nnc2ccccc21)N/N=C/c1c[nH]c2ccccc12,52.4%
7,O=C(O)/C=C/C(=O)Nc1cccc(Cn2nnc3cc(Cl)c(Cl)cc32)c1,80.1%
8,CN1CCN(Cc2ccc(NC(=O)c3cncc(C#Cc4cnc(N)c5ccc(F)cc45)c3)cc2C(F)(F)F)CC1,42%
9,Cc1ccc2c(-c3nnc(N)s3)cc(=O)oc2c1C,101%
10,CCOc1ccc(-n2nc(C(=O)NCc3ccccc3OC)nc2-c2cc(OC)c(OC)c(OC)c2)cc1,33.9%
11,CC1=C(CCC(C)NCc2ccc(OCCCN3CCCCC3)cc2)C(C)(C)CCC1 (stereo not drawn),-63.9% (active)
12,Cc1nc2ccccc2c(/C=C/c2ccccc2)c1C(=O)/C=C/c1ccccc1,40.6%
13,CCN(CC)CCN1C(=O)c2c(c(C)c3c(oc4ccc(O)cc43)c2C)C1=O,105%
14,COc1ccc(Cn2cc(C(=O)N=Nc3c(O)[nH]c4c(C)cccc34)nn2)cc1,103%
15,FC(F)(F)Oc1cccc(-c2cnc3ccc(-c4ccncc4)nn23)c1,25.2%
16,Cc1c2cccnc2c(C)c2c1c1cc(CO)ccc1n2C,35%
17,CNCc1cccc2c1OCCOCCOCCNS(=O)(=O)c1ccc(cc1)-c1cnc(N)c(n1)C(=O)N2,28.3%
18,CNC(C)[C@H]1CCC2C3CC=C4C(=O)[C@@H](NC(=O)C=C(C)C)CC[C@]4(C)C3CC[C@@]21C (stereo partly drawn),35.9%
19,C=C1C(=O)O[C@H]2[C@H]1CC/C(COC(=O)/C=C\C(=O)NCc1ccc(Cn3c(=O)sn(CCCCC)c3=O)cc1)=C\CC[C@@]1(C)O[C@@H]21,85.8%

# Tested on: MDA-MB-435 melanoma
# Experiment: as above
# Conditions: 10 µM unless noted
row,SMILES,growth
1,O=C(Nc1cnc(Nc2ccc(N3CCOCC3)nc2)nc1Oc1ccc(C(F)(F)F)cc1)c1ccncc1,91.3%
2,O=C(N/N=C\c1cccc([N+](=O)[O-])c1)N/N=C/c1cccc([N+](=O)[O-])c1,108%
3,Oc1ccc(/C=C/c2ccc(O)cc2)cc1,52.8%
4,CCNC(=O)Oc1ccc(/C(=C(/CC)Cc2ccccc2)c2ccc(OCCN3CCCC3)cc2)cc1,102%
5,NNCCc1ccc(NC(=O)CCCc2ccc(C(=O)Nc3ccccc3N)cc2)cc1,71.1%
6,COC(=O)CCC/C=C\C[C@H]1C=CC(=O)/C1=C/C[C@@H](O)C/C=C\CC(F)(F)F,4.2% (active)
7,CCCCC#Cc1c(I)n(C)c(=O)[nH]c1=O,-36.8% (active)
8,N#CC1CCc2c(c(-c3ccc4nc(N)sc4c3)nc3ccc4[nH]ncc4c23)C1 (stereo not drawn),-2.8% (active)
9,O=C(Cc1ccc(/C=C/C(=O)c2ncc[nH]2)cc1)Nc1cc(C(F)(F)F)cc(C(F)(F)F)c1,60.1%
10,O=c1nc(-c2ccccc2)c2cc(-c3ccc(C(F)(F)F)nc3)ccc2[nH]1,104%
11,CO[C@H]1CC(=O)n2c3ccccc3c3c4c(c5c6ccccc6n1c5c32)C(=O)NC4=O,48.5%
12,COc1cc(C2C(C(=O)OCc3ccccc3)=C(C)NC(C)=C2C(=O)OCc2ccccc2)cc(OC)c1OC,27.3%
13,Cc1cc2c(cc1C)N(C(=O)CCl)CC(=O)N2,54.9%
14,Cc1ccc(S(=O)(=O)Oc2ccc3sc4cccc(NCCN(C)C)c4c(=O)c3c2)cc1,-96.3% (active)
15,COc1ccc2c(c1)/C(=N/c1n[nH]c(=S)s1)C(=O)N2,104%
16,O=C(Cc1ccc(NC(=O)c2cccc(Cl)c2)cc1)NCc1ccccc1,-30.1% (active)
17,COc1ccc(-c2n[nH]c(=O)c3nc(NC(=S)Nc4ccc(Oc5ccccc5)cc4)sc23)cc1,97.3%
18,C=CCn1c(SCC(=O)Nc2ccc(/C(C)=N/O)cc2)nnc1-c1cc(-c2ccc(S(N)(=O)=O)cc2)nc2ccccc12,67.3%
19,C=C1CC[C@@H]2C(C)(C)[C@@H](O)CC[C@@]2(C)[C@@H]1COc1ccc2ccc(=O)oc2c1,81.5%
20,O=C(O)COc1ccc(Cl)c(Cl)c1,104%

row,SMILES,growth
1,O=C1Nc2ccccc2C1(c1c[nH]c2ccccc12)c1c[nH]c2ccccc12,85%
2,COc1cc(Cl)c(C)cc1NC(=O)c1cc2ccccc2cc1O,3.68% (active)
3,C/C(=N\O)[C@@H]1CC[C@]2(CO)CC[C@]3(C)[C@H](CC[C@@H]4[C@@]5(C)CCCNC(C)(C)[C@@H]5CC[C@]43C)[C@@H]12,79.5%
4,Cc1cccc(N2CCC(=O)NC2=S)c1,106%
5,Nn1c(=O)c(=O)[nH]c2c(cnn2-c2ccccc2)c1=O,107%
6,O=C(Cn1nnc2ccccc21)N/N=C/c1c[nH]c2ccccc12,-15.9% (active)
7,O=C(O)/C=C/C(=O)Nc1cccc(Cn2nnc3cc(Cl)c(Cl)cc32)c1,106%
8,CN1CCN(Cc2ccc(NC(=O)c3cncc(C#Cc4cnc(N)c5ccc(F)cc45)c3)cc2C(F)(F)F)CC1,19.3%
9,Cc1ccc2c(-c3nnc(N)s3)cc(=O)oc2c1C,96.1%
10,CCOc1ccc(-n2nc(C(=O)NCc3ccccc3OC)nc2-c2cc(OC)c(OC)c(OC)c2)cc1,22.1%
11,CC1=C(CCC(C)NCc2ccc(OCCCN3CCCCC3)cc2)C(C)(C)CCC1 (stereo not drawn),-93.8% (active)
12,Cc1nc2ccccc2c(/C=C/c2ccccc2)c1C(=O)/C=C/c1ccccc1,-17.2% (active)
13,CCN(CC)CCN1C(=O)c2c(c(C)c3c(oc4ccc(O)cc43)c2C)C1=O,76.9%
14,COc1ccc(Cn2cc(C(=O)N=Nc3c(O)[nH]c4c(C)cccc34)nn2)cc1,82%
15,FC(F)(F)Oc1cccc(-c2cnc3ccc(-c4ccncc4)nn23)c1,12.3%
16,Cc1c2cccnc2c(C)c2c1c1cc(CO)ccc1n2C,22.6%
17,CNCc1cccc2c1OCCOCCOCCNS(=O)(=O)c1ccc(cc1)-c1cnc(N)c(n1)C(=O)N2,35.1%
18,CNC(C)[C@H]1CCC2C3CC=C4C(=O)[C@@H](NC(=O)C=C(C)C)CC[C@]4(C)C3CC[C@@]21C (stereo partly drawn),-40.6% (active)
19,C=C1C(=O)O[C@H]2[C@H]1CC/C(COC(=O)/C=C\C(=O)NCc1ccc(Cn3c(=O)sn(CCCCC)c3=O)cc1)=C\CC[C@@]1(C)O[C@@H]21,60.6%
